Drawing on publication PMC7862700, “An all-to-all approach to the identification of sequence-specific readers for epigenetic DNA modifications on cytosine”, this text covers binding signal for one sequence.

What all share (assay): DAPPL (digital affinity profiling via proximity ligation, sequencing); 10 mM Tris-HCl pH 7.5, 50 mM NaCl, 1 mM DTT, 4% glycerol, room temperature, 30 min; GST-TFs on glutathione beads, 16-mer random dsDNA library, 0.1% formaldehyde crosslink after washing; high values mean tight binding
Conditions in all cases: protein: recombinant; tags: N-terminal GST; dsDNA, one strand shown

One assay addresses T1, ELK1 (Homo sapiens, UniProt P19419 1-428).
T1 sequence: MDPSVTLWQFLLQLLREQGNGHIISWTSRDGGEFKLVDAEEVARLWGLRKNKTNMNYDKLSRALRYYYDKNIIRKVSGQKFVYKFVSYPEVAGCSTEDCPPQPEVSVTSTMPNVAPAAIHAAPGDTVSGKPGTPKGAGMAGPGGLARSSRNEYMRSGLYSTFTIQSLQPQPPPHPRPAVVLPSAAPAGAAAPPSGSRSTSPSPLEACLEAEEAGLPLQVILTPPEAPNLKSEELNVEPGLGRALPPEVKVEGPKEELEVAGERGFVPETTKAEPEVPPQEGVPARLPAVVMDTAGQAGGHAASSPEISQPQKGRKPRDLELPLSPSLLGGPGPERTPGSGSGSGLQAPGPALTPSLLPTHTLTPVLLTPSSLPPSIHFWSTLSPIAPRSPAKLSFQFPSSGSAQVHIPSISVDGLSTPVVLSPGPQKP
In outline:
(§1)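 GST fusions of human transcription factors were expressed in yeast and captured with glutathione beads. Once given DNA barcodes and pooled alongside a tag-only sample, they were incubated for 30 min at room temperature with 200 nmole of a random double-stranded 16-mer DNA library in Tris/NaCl/DTT/glycerol buffer, then washed, crosslinked (0.1% formaldehyde), proximity-ligated, PCR-amplified and sequenced on an Illumina NextSeq500. The binding signal of each hexamer is its read frequency for a factor divided by its frequency for the tag-only sample.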

The next assay has as its target T2, GABPA (Homo sapiens, UniProt Q06546 1-454).
T2 sequence: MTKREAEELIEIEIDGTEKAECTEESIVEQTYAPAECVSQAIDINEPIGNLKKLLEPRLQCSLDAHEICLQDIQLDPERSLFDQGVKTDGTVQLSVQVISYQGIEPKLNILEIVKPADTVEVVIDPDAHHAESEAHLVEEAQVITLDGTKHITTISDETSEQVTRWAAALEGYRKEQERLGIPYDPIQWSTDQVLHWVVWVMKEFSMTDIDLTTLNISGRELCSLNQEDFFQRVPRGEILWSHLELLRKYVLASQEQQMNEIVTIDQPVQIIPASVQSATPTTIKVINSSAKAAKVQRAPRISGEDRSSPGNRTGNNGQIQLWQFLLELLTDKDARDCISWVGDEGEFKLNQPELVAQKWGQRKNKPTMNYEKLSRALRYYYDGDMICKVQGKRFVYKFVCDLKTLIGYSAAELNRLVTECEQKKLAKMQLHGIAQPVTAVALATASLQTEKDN
In outline: as §1

The target of the next assay is ELF1 (Homo sapiens, UniProt P32519 1-619). In outline:
as §1

The target of another assay is T3, EHF (Homo sapiens, UniProt Q9NZC4 1-300).
T3 sequence: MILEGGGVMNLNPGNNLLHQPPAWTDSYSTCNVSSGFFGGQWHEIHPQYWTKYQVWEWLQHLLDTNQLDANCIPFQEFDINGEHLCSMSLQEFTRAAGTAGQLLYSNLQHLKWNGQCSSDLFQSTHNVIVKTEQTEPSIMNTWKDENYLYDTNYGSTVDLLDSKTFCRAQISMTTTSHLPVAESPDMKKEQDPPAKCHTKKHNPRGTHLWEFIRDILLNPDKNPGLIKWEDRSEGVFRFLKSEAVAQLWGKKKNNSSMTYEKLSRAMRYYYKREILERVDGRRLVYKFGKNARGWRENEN
Put shortly: as §1

The target of a further assay is SPI1 (Homo sapiens, UniProt P17947 1-270). In outline: as §1
For another assay, the target named is SPIB (Homo sapiens, UniProt Q01892 1-262). Put shortly: as §1
The target in another assay is T4, FEV (Homo sapiens, UniProt Q99581 1-238).
T4 sequence: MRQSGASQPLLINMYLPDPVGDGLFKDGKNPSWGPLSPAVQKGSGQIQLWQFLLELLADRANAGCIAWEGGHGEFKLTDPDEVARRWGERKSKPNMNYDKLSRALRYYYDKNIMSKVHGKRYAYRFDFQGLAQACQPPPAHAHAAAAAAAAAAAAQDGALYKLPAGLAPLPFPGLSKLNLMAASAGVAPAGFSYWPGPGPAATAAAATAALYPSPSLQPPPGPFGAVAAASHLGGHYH
In outline:
as §1

In a further assay the target is ETV5 (Homo sapiens, UniProt P41161 1-510). In outline: as §1
The target of another assay is ELF4 (Homo sapiens, UniProt Q99607 1-663). Put shortly:
as §1

The next assay addresses T5, ELK4 (Homo sapiens, UniProt P28324-2 1-405).
T5 sequence: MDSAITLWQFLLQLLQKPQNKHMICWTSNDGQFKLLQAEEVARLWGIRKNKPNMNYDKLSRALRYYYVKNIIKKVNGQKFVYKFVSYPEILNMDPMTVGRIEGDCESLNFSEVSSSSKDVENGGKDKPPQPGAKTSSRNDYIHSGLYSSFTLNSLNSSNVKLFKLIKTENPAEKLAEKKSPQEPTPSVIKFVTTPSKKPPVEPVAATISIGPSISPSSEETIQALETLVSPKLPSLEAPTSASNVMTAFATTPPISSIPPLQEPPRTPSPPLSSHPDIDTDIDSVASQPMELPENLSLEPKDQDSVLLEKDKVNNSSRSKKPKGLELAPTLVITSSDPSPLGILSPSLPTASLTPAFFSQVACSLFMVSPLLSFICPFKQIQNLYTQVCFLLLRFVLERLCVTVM
In outline:
as §1

For the next assay, the target named is T6, ETV2 (Homo sapiens, UniProt O00321 1-342).
T6 sequence: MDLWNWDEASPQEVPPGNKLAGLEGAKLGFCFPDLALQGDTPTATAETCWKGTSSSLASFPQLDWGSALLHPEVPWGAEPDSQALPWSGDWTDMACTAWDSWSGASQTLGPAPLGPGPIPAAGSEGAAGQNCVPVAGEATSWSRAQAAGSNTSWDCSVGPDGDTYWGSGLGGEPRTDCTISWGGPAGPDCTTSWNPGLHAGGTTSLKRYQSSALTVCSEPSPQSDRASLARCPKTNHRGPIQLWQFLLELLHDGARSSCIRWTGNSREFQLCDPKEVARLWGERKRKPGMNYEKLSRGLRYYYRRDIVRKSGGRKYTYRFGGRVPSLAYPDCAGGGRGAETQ
Put shortly:
as §1

The target in the next assay is T7, ERF (Homo sapiens, UniProt P50548 1-548).
T7 sequence: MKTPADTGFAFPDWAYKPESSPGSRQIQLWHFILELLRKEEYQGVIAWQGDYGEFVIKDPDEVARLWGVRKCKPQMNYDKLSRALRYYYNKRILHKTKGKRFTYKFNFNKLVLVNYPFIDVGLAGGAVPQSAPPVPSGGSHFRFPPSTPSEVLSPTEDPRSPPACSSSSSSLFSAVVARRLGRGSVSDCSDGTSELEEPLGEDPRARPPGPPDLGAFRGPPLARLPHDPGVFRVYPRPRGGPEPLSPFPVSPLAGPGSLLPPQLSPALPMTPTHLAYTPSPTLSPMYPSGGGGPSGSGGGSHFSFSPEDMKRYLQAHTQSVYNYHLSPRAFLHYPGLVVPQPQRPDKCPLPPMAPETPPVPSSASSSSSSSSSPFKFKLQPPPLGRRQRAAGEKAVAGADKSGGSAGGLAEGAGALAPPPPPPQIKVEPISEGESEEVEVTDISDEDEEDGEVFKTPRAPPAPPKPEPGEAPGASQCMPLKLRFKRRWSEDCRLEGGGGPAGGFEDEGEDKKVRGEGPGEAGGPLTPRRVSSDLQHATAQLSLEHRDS
In outline: as §1

A further assay addresses T8, ETV3 (Homo sapiens, UniProt P41162-2 1-143).
T8 sequence: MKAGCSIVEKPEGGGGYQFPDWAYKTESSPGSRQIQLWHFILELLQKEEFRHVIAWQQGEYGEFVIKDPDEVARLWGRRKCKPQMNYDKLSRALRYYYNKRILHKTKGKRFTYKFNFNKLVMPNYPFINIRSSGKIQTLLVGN
Put shortly:
as §1

For the next assay, the target named is ETV6 (Homo sapiens, UniProt P41212 1-452). In outline: as §1
Chain of ETV6 (P41212 whole entry): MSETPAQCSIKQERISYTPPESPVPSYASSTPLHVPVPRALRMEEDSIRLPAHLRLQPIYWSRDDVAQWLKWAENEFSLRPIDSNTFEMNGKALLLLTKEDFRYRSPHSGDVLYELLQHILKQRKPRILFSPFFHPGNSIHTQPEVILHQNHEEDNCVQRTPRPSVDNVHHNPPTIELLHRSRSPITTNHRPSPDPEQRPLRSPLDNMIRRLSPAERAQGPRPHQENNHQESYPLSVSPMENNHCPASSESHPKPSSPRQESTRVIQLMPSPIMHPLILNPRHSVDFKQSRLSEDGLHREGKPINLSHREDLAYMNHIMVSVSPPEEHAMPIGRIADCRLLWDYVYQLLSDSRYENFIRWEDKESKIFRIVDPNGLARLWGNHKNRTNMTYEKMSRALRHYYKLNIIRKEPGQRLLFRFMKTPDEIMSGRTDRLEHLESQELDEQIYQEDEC

Chain of ELF4 (Q99607 whole entry): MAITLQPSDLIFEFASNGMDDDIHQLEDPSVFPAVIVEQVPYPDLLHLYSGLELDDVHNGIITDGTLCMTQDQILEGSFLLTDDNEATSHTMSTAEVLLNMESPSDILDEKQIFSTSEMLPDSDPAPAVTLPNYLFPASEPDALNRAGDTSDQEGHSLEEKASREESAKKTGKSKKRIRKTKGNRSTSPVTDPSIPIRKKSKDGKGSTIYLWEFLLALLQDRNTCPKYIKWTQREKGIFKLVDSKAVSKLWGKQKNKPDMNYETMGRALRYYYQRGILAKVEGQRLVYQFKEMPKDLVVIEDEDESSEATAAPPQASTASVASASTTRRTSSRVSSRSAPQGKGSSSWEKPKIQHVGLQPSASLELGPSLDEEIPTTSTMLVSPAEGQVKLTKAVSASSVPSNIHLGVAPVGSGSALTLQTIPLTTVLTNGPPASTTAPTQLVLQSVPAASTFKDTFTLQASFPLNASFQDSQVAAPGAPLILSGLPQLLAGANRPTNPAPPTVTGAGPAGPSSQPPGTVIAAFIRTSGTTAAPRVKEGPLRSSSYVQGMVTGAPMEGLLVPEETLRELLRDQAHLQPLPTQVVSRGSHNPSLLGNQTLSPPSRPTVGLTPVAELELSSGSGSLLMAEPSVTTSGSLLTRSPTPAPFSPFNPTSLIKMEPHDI
Chain of SPIB (Q01892 whole entry): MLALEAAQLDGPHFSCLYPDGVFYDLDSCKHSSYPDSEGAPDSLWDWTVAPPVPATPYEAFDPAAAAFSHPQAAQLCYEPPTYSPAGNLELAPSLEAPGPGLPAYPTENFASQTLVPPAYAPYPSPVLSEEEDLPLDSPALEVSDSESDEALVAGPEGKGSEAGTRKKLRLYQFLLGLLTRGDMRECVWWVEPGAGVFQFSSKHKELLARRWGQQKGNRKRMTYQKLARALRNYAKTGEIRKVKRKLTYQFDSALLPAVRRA
Chain of ELF1 (P32519 whole entry): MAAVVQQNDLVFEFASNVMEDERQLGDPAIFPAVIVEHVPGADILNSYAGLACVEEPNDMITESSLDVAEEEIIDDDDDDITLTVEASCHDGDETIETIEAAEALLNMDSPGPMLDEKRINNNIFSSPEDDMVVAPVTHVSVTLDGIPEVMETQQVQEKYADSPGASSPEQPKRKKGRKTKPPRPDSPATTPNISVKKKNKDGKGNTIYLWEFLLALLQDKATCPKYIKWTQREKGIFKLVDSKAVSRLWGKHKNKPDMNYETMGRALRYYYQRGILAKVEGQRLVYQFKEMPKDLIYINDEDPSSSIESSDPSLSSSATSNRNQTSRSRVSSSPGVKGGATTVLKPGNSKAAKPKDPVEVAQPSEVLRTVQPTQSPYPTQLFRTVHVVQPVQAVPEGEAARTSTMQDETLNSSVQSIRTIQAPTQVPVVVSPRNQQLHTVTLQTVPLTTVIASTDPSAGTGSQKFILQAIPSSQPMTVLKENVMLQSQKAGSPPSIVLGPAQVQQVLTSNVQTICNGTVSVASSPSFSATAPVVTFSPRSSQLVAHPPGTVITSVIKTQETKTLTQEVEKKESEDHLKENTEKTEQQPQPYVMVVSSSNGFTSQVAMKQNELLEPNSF
Chain of ETV5 (P41161 whole entry): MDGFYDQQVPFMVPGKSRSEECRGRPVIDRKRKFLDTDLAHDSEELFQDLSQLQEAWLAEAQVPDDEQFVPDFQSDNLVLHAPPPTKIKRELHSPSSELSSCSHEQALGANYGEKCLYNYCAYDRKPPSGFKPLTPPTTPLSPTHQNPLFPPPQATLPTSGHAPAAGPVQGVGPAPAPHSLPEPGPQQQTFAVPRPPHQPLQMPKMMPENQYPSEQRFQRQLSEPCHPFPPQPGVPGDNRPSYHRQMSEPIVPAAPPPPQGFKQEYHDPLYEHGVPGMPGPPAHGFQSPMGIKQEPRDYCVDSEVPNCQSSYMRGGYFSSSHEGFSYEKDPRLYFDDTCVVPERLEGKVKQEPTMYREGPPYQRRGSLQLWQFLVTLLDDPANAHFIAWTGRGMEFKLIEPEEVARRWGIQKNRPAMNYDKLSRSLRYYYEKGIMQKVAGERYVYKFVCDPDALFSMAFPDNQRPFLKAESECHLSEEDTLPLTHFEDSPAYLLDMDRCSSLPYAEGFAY

For ACCAAA, the binding signal with ELK1 was 1.05 fold enrichment (6-mer frequency, TF over GST control); in the assay with GABPA, 1.01 fold enrichment (6-mer frequency, TF over GST control); in the assay with ELF1, 1.04 fold enrichment (6-mer frequency, TF over GST control); with EHF, 1.07 fold enrichment (6-mer frequency, TF over GST control); with SPI1, 1.06 fold enrichment (6-mer frequency, TF over GST control); with SPIB it was 1.03 fold enrichment (6-mer frequency, TF over GST control). For the same sequence, the binding signal in the assay with FEV was 1.07 fold enrichment (6-mer frequency, TF over GST control); with ETV5, 1.03 fold enrichment (6-mer frequency, TF over GST control); with ELF4 it was 1.1 fold enrichment (6-mer frequency, TF over GST control); in the assay with ELK4 it was 1.02 fold enrichment (6-mer frequency, TF over GST control); in the assay with ETV2, 1.14 fold enrichment (6-mer frequency, TF over GST control); with ERF, 1.03 fold enrichment (6-mer frequency, TF over GST control). The binding signal with ETV3 is 1.02 fold enrichment (6-mer frequency, TF over GST control); with ETV6, 1.03 fold enrichment (6-mer frequency, TF over GST control).
